Compound activity: PubChem BioAssay, several laboratories
GLD-1 TGE inh: GLD-1-TGE RNA interaction inhibition (C. elegans); Q17339; purified GLD-1 + fluorescein TGE RNA, fluorescence polarization; inhibition, % at 5.96 µM; 0.44% of 320,000 active; AID 2280;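 active = percent inhibition above a per-plate cutoff, the plate mean of test compounds plus 3 SD, cut at about 30% in these data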
BCLXL inh: inhibitors of human Bcl-xL | AID 2129 | GST-Bcl-xL / FITC-Bim BH3 peptide fluorescence polarization | inhibition, % at 10.9 µM | Q07817 | 0.7% of 320,000 active;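 active = inhibition above the mean of all tested compounds plus 3 SD, cutoff set per campaign, cut at about 30% in these data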;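 also: inhibitors lower millipolarization by displacing the labeled peptide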
EBV gp42 block: inhibitors of Epstein-Barr virus glycoprotein 42; 0.42% of 220,000 active; inhibition, % (tested at 21.74 µM); Fluorescence polarization binding assay, mP read-out; Q1HVG2; in the data active = inhibition above about 50%
E coli Lon inh: inhibits E. coli Lon protease. P0A9M0. purified E. coli Lon protease, fluorescence polarization. inhibition, % at 7.94 µM. 0.42% of 360,000 active; in the data active = inhibition above about 13%, passing the limit was not always enough
Target sequence (P0A9M0 whole entry, looked up): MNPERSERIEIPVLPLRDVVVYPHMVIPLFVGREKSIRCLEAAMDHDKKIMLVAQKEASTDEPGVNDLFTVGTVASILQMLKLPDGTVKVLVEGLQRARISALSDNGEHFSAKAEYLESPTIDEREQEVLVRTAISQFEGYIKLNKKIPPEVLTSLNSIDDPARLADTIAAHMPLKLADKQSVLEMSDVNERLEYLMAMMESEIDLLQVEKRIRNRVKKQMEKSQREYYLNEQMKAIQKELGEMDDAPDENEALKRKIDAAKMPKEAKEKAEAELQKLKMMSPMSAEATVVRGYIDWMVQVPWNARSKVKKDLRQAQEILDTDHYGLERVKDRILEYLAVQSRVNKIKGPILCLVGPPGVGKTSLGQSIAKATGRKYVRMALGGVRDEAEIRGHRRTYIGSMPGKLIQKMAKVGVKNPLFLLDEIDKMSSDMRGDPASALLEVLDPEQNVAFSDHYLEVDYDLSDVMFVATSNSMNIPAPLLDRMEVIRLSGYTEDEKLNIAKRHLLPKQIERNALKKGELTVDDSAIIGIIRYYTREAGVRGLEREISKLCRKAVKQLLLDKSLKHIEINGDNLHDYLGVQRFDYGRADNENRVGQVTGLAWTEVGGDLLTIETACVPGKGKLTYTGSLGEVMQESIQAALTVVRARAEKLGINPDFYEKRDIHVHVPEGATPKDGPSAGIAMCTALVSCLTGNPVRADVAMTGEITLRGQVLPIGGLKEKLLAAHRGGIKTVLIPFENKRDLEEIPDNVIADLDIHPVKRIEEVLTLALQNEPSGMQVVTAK
MEX-5 binding: C. elegans MEX-5 TCR-2 RNA binding activity | MEX-5/FITC-TCR2 RNA binding, fluorescence polarization; active compounds read low | activity score (negative = inhibition of binding), % at 10 µM | Q9XUB2 | 0.38% of 300,000 active;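 active = inhibition past about -25% in most replicates, and total fluorescence under double the plate's negative control median, limit read from the data; inconclusive = replicates evenly split on the limit, or fluorescence at least double controls; inactive = too little inhibition in most replicates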
MCL1 BIM primary: disrupts human MCL1 binding to BIM-BH3 peptide; inhibition, % at 10.9 µM; AID 2057; 0.68% of 320,000 active; GST-MCL1 / FITC-Bim-BH3 fluorescence polarization;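 active = inhibition above the mean inhibition of all tested compounds plus 3 SD, set per campaign, cut at about 40% in these data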;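 also: higher means more loss of mP so more displacement of Bim peptide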
Of the large screens only hits and unclear results are named; the others gave an inactive call. Sampled rows, rich in hits. Any-hit rate of the full collection: about 1.5%.

FC(F)(F)c1ccc(C2Nc3cccc4cccc(c34)N2)cc1	none (no result: GLD-1 TGE inh, BCLXL inh, MEX-5 binding, MCL1 BIM primary)
NS(=O)(=O)c1ccc(N/N=C/c2ccc(O)cc2O)c([N+](=O)[O-])c1	none
CCOC(=O)/C=c1\s/c(=C\c2ccc3c(c2)OCCO3)c(=O)n1CC(=O)NCC1CCCO1 (stereo not given)	none
COC/C=C/C1=CC2=CC(=O)C(C)(OC(=O)c3cnc4ccccc4n3)C(=O)C2=CN1CCc1ccccn1 (stereo not given)	GLD-1 TGE inh 32, BCLXL inh 52, MCL1 BIM primary 55 (no result: EBV gp42 block, E coli Lon inh)
Cc1cccc[n+]1C1C(c2ccc([N+](=O)[O-])cc2)C(C#N)=C(C(=C=[N-])C#N)NC1(O)C1CC1 (stereo not given)	BCLXL inh 31.3
O=C(O)c1ccc(Nc2ccc([N+](=O)[O-])c3nonc23)cc1	none (no result: GLD-1 TGE inh, BCLXL inh, EBV gp42 block, MCL1 BIM primary)
CCCCC1=CC2=CC(=O)C(C)(OC(=O)c3cccs3)C(=O)C2=CO1 (stereo not given)	none (no result: EBV gp42 block)
Cc1cccn2c(=O)c(C=C(C#N)C#N)c(N3CCN(c4cccc(Cl)c4)CC3)nc12	BCLXL inh 39, MCL1 BIM primary 43 (no result: EBV gp42 block)
c1ccc(CCn2nnnc2CN2CCCc3ccccc32)cc1	BCLXL inh 41.5, MCL1 BIM primary 41.5
NS(=O)(=O)c1c(Sc2ccccc2C(=O)O)ccc2ccccc12	BCLXL inh 34.8, MCL1 BIM primary 45.8 (no result: EBV gp42 block)
Cc1onc(-c2c(Cl)cccc2Cl)c1C(=O)OCC(=O)c1ccccc1	none
O=c1[nH][nH]c2cc(=O)n(-c3ccc(Cl)cc3)nc12	MEX-5 binding -32
Cc1cc(C)nc(NN2C(=O)C=CC2=O)n1	MEX-5 binding -29 (no result: EBV gp42 block)
N=c1c(C(=O)NCCN2CCOCC2)cc2c(=O)n3ccccc3nc2n1CCc1ccccc1	MEX-5 binding -28.3 (no result: EBV gp42 block)
CN(C)CCNc1oc(COc2ccc(Cl)cc2Cl)nc1C#N	BCLXL inh 34.2, MCL1 BIM primary 42.2
N=c1c(C(=O)NCc2ccc(F)cc2)cc2c(=O)n3ccccc3nc2n1Cc1cccnc1	BCLXL inh 41.2, MEX-5 binding inconclusive
Oc1ccc(N=Nc2ccccc2-c2nn[nH]n2)c(O)c1	BCLXL inh 31, MEX-5 binding -35 (no result: EBV gp42 block)
CCOCCCNc1nc2c(C)cccn2c(=O)c1/C=C1\SC(=S)N(CC(C)C)C1=O	EBV gp42 block 104
O=C(CCc1nc2ccccc2c(=O)[nH]1)N1CCCc2ccccc21	BCLXL inh 51, MCL1 BIM primary 43 (no result: EBV gp42 block)
CCOC(=O)c1sc(=S)n(-c2cc(F)ccc2F)c1N	none
COC(=O)c1ccccc1NC1=C/C(=N\S(=O)(=O)c2ccc(C(=O)O)cc2)c2ccccc2C1=O	BCLXL inh 40.0, MCL1 BIM primary 45.2 (no result: EBV gp42 block)
CC1(C)CC(=O)C2=C(C1)Nc1ccccc1NC2c1cccs1 (stereo not given)	none
N#Cc1nc(COc2ccccc2)oc1N1CCCC1	none
O=C(CN1C(=O)COc2ccccc21)NCCN1CCOCC1	none (no result: EBV gp42 block)
CC1(C)CC(=O)C=C(NCc2cccc(C(F)(F)F)c2)C1	none
CC1Sc2ccc(C(=O)Nc3ccc(S(=O)(=O)N(C)C)cc3)cc2NC1=O (stereo not given)	none (no result: EBV gp42 block)
N=c1c(C(=O)NC2CCCCC2)cc2c(=O)n3ccccc3nc2n1CCc1ccccc1	MEX-5 binding -25.8 (no result: EBV gp42 block)
COc1cccc(CCN2C(=O)C(=O)N([C@@H](CNCc3ccccc3)Cc3ccccc3F)C[C@@H]2C(C)(C)C)c1	GLD-1 TGE inh 181.4 (no result: EBV gp42 block, E coli Lon inh, MEX-5 binding)
COc1ccc2c(c1)c(/C=C/c1cc[n+](C)cc1)cn2C	GLD-1 TGE inh 58, MEX-5 binding inconclusive (no result: EBV gp42 block)
Cc1c(C(=O)Nc2ccc3c(c2)OCCO3)cnn1C	none (no result: EBV gp42 block)
Cc1ccc(S(=O)(=O)c2cc3c(=O)n4ccccc4nc3n(CCc3ccccc3)c2=N)cc1	MEX-5 binding -32.4 (no result: EBV gp42 block)
Cc1cccc(C)c1OCc1cc(C(=O)N2CCC(C3CCCCC3)C2)no1 (stereo not given)	none (no result: EBV gp42 block)
CCN1C(=O)/C(=C\c2cccs2)C(C(=O)OC)=C1C	MEX-5 binding -78.0
O=C(c1ccccc1)c1ccc2nc(-c3ccco3)c(-c3ccco3)nc2c1	BCLXL inh 31.5
CCCC1=NCCn2cccc21	BCLXL inh 33
COc1ccc(-c2nn(-c3ccccc3)cc2/C=C2/SC(=S)N(CCC(=O)O)C2=O)cc1	none (no result: EBV gp42 block)
O=C(C1CCC(Cn2c(=O)[nH]c3ccccc3c2=O)CC1)N1CCN(c2ccccc2)CC1 (stereo not given)	none
CC1CC(C)CN(C(=O)CCc2nnc3ccc(N4CCCCC4)nn23)C1 (stereo not given)	none (no result: EBV gp42 block)
Cc1ccc(NC(=O)CCC(=O)OC(C)C(=O)c2ccccc2)cc1 (stereo not given)	none (no result: EBV gp42 block)
Cc1nnsc1C(=O)N/N=C/c1ccc2ccccc2c1O	BCLXL inh 75, MCL1 BIM primary 84
CCn1c(SCc2cccc(C)c2)nnc1-c1ccccc1	none
Cc1ccn2c(=O)nc(SCC(=O)N3CCCc4ccccc43)nc2c1	none (no result: EBV gp42 block)
O=C(Nc1ccccc1)Nc1snnc1C(=O)Nc1cccc(O)c1	none (no result: GLD-1 TGE inh, BCLXL inh, MCL1 BIM primary)
Cc1ccccc1OCCn1c(=O)oc2ccccc21	none
O=C(c1ccccc1)[C@@H]1[C@@H](C(=O)c2ccc(F)cc2)[C@@]2(C(=O)Nc3ccccc32)[C@H]2c3ccccc3C=CN12	BCLXL inh 33.1
O=C(NNC(=O)c1cc(-c2ccco2)nc2ccccc12)c1ccccc1	BCLXL inh 35.2
COC(=O)CSc1nnc(CNC(=O)c2ccc(OC)cc2OC)n1C	none
CCOc1cc(N2CCOCC2)c(OCC)cc1NC(C)C(=O)N1CCN(CC)CC1 (stereo not given)	MEX-5 binding -28 (no result: GLD-1 TGE inh, BCLXL inh, MCL1 BIM primary)
COc1ccccc1C1C(C(N)=O)=C(C)Nc2nc(-c3ccc(Cl)cc3)nn21 (stereo not given)	none
COc1ccc(/C=C2\SC(=O)N(CC(=O)NNC(=O)c3ccccc3O)C2=O)cc1	EBV gp42 block 58
O=C(N/C(=C\c1ccco1)C(=O)N1CCCC1)c1ccccc1	BCLXL inh 40, MCL1 BIM primary 41 (no result: EBV gp42 block)
COC(=O)c1cc2c(=O)n3ccccc3nc2n(Cc2cccnc2)c1=N	none (no result: EBV gp42 block, E coli Lon inh)
Cc1cc[n+](-c2[nH]c(=O)sc2/C=N/N=C(\[O-])c2ccncc2)cc1	BCLXL inh 38.1, MCL1 BIM primary 49.3 (no result: EBV gp42 block)
O=C(c1cnn2cccnc12)N1CCN(c2ccccc2)CC1	none
